The subject of the assay is VDR homodimer (NR concentration 270 nM). The assay can be described thus: PBM binding z-score (relative to random genomic background probes); higher = stronger binding; sequences stand for … in GC…GCGATTGACAGCGTAGAATGAAGG
The method, boiled down:
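Regression normalization was applied to scanned fluorescence from custom Agilent 4×180K protein-binding microarrays. Before scanning, arrays were incubated 1 h with ligand-free nuclear receptor dimers, and binding was detected with antibodies against each partner (one per run). Binding z-scores use the random background probes as reference.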
Take GATACAGGCTCAGCTAGAGGCCAGAGTATGGAAA: the PBM binding z-score was -0.924. The figure for ACTTACGGGTCAACGAGGTTATGGCACGCGTATA is 3.94; for TCTTGTAGATCAATAGAGGTGAAGAAAGTGCGCT it is -0.534; for CGAACTAGGTCATTGACAGAACAGTGAATAGTAA it is 1.15.

Take TCTAGTTAGTCACGGAGGTCACACACGACGGGTA: the PBM binding z-score is 1.97. As for CCTGCTAGGTCATGGCCAGCTAATCTACAGTATG, the PBM binding z-score amounted to 0.188. In the case of ATCTCAAGGTAACCAAGTTCAGTGAATGCCGAAC, the PBM binding z-score came out at 3.2. For CCTAGCAGGCTAATCTGGGTCACTCAAGGCTTGA, the PBM binding z-score worked out at 0.114. The sequence CCTACCGGGCCAAAGGTCATTGATTCCAATGCTC yielded a PBM binding z-score of 2.38. Under TCTAGTTGGTCACGGATGTCACACACGACGGGTA stands 0.656; under CAAACTAGGTCAAAGCTCAAAGTCGAGCCAACCA, 0.583. As for TGAATGAGGATATAAGATCAGGGAACGTTGCAAA, the PBM binding z-score was -0.0248. Under TCTCGGAGGACACGAATGGTCAGAGCTCGACATC stands -0.606. The figure for CCTACTGGGCCAAAAAGGTCATCGATGCCGATAA is 1.99. Consider ATCTCTAGGTAACAAGTTCTGTGAAAGAGAGGAC, for which the PBM binding z-score was determined as 0.424.

For the sequence CGTACAAGGTCAATGCTAGGTCAGTGAAAGCATT, the PBM binding z-score came out at 3.22. Consider ACTCGAAGGACAAAGGTCAGAGCTACGCCAGTGA, for which the PBM binding z-score was found to be 0.565.

Turning to CCTGCTAGGTCAATGGCCAGCTAAAGCAGCTCGC, the PBM binding z-score is -0.525. Under TCTAGCAGGCCAGAGGGTCGCTCAAGAGGTACGG stands -0.526. The figure for ATACCGAGGTGATCGTGAGGTCGTTGATACTAAC is 2.85; for CGTGCTAGGTCATGGTCAGCTAATCTACAGTATG it is 0.319; for CGAACGAGGGCATGTGTTGATAGCAAATGCCGAT it is 1.44. Under CCTAGCAGGCCAATCTGGGGCACTCAAGGCTTGA stands -0.374; under CCGACTGGGGCAGAAGGGTTACCATACCATCCGG, -0.332; under ATCTCTAGGTAAAGATAGTTCAGTGGATGCAAAT, 0.205. With CGAATTAGGTCATTGACAGGACAGTGAATAGTAA, the PBM binding z-score is 1.22.

As to GTACCAAGGTGAATACGTCGTTGATGAGTAGGCG, the PBM binding z-score was -0.342. Under ATATGTAGGTTACATCCGGGTGATTCAGGCTATG stands 0.101; under CCTAGTTGGTCTGGAGGTCACACACCGGATATGA, 2.97; under AACGAAAGGTCGAGGTGAGTATAGAGAAAGGGAA, 0.21. The figure for CGAACTAGGTCAAGGACAGTGGATCTCCGCACGC is 0.315. With ATTACAGGGTCATCGTAGGCCAGAGTACGCACAG, the PBM binding z-score was found to be 3.83. Regarding ATCGAAAGGTAGACGAGGTGAGTATACACCGTTT, the PBM binding z-score was -0.467.

With TTACCAAGGTGAAGGTCGTTGAACCCTCTGTAGA, the PBM binding z-score was 1.63. As for CCTCGGAGGACAGCAGGTCAGAGCTGTCCGCTTT, the PBM binding z-score is -0.273. Under TCTATTACTTGATTAGGGCAACCGAAACAGCGGA stands 0.603. AGAAGGAGGTTACCAAAGATCAGGGAAACGCTTG came in with a PBM binding z-score of 0.128. The figure for CGTCACAGTTCAACTAAGGTAACGTAAAGCACGC is 2.16. The figure for GCTAGTAGGCCATTTGGGTCACTCAATGACGGGC is 0.26.

The record behind these values is the supplement of paper PMC6555819.
